# PTHR1 ag = activates the human parathyroid hormone receptor PTHR1; Q03431; 0.075% of 410,000 active; AID 743266; HEK293 GP2 PTHR1 cells, GloSensor cAMP luminescence, 1 h; Potency, µM (series often up to 115 µM), without a hit: top-dose activation, usual class: activators; note: nearly all actives have a fitted effect of over 55% in size
#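 HEK-293-derived GP2 cells expressing PTHR1 and a GloSensor cAMP reporter, 3,000/well, plated overnight, given luciferin plus IBMX (each 0.5 mM as added) for 1 h at 37 °C, then compound for 1 h at 37 °C. Luminescence was read after 15 min at room temperature.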
# GLP-1R inv ag = GLP-1 receptor (human) inverse agonism. HEK293 GLP-1R CRE-luciferase, luminescence, 24 h; GLP-1R form is constitutively active. Potency, µM (doses to about 38.3 µM), for inactives: at the top dose activity change, negative = inhibition, usual class: inhibitors. 1.6% of 410,000 active. AID 624417; note: % is set by controls: 0 for no effect and ±100 for the full control effect; nearly all actives have a fitted effect of over 55% in size
# Target sequence (P43220 whole entry, looked up): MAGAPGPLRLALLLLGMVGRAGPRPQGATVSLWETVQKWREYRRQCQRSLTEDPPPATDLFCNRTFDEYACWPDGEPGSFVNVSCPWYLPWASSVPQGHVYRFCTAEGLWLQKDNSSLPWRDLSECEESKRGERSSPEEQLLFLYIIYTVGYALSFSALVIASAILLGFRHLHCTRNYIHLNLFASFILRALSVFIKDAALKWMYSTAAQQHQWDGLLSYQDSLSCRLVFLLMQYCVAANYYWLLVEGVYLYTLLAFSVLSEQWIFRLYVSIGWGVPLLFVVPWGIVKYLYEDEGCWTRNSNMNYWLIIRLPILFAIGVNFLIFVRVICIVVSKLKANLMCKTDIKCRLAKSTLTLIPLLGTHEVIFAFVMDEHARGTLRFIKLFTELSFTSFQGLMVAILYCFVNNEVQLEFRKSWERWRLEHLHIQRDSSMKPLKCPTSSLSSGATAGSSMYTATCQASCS
#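 Readout was luciferase luminescence, measured 12 min after detection reagent at room temperature. Beforehand, GLP-1R reporter HEK293 cells had sat 12 h, then received compounds for 24 hr at 37 deg C.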
# GLP1R ag = activates the human GLP-1 receptor | Potency, µM (top dose mostly 45.6 µM), for inactives: at the top dose activation, most hits filed as activators | 0.007% of 380,000 active | P43220 | HEK293 GLP-1R CRE-luciferase, luminescence, 4-6 h; cells express a hypersensitive GLP-1R form; note: % of control where 0% means no effect
# HEK293 tox = cytotoxic in the GLP-1 receptor inverse agonist counter-screen; HEK293 cAMP-luciferase reporter cells, luminescence, 24 h; Potency, µM (top dose mostly 38.3 µM), without a hit: at the highest dose activity change, negative = inhibition, usual class: inhibitors; 0.13% of 410,000 active;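 note: loss of luciferase light is scored as toxicity; % is set by controls: 0 for no effect and ±100 for the full control effect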
#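 1536-well qHTS counterscreen of the MLSMR; 200 cells/uL, 12 h pre-incubation, 23 nL cpd, 24 h at 37 deg C 5% CO2, luciferase detection reagent, 12 min RT, luminescence. Inhibition = undesired.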
# * = called active by the depositor; i = inactive; u = inconclusive; x = no result given; [ ] = dose if it differs, or a comment. Most compounds without a hit are left out; they make up all but 1.7% or so of the library. Calls come from the whole dose curve; as a rule, active = well fitted curve in the direction sought with a large enough effect; inconclusive = small, poorly fitted or top-dose-only effect, or another doubt; inactive = no such curve, though single readings can be large; an effect the other way counts as inactive or inconclusive. Potency is the fitted concentration of half-maximal effect.
SMILES,PTHR1 ag,GLP-1R inv ag,GLP1R ag,HEK293 tox
COc1ccc(-c2n(CC(=O)OC3CC(C)CCC3C(C)C)c3ccccc3[n+]2C)cc1 (configuration not stated),-45.3%,7.08µM*,-0.5%,u
CC(OC(=O)CN1C(=O)NC2(CCCC2)C1=O)c1ccc(F)cc1 (configuration not stated),-45.5%,u,-4.6%,-2.6%
Cc1ccc(Cn2c(-c3ccccc3)nc3ccccc32)cc1,-38.0%,u,x,17.4%
Nc1nccnc1C(=O)OCC(=O)NC1CCCc2ccccc21 (configuration not stated),-14.9%,16.2%,-3.4%,-10.0%
COC(=O)CN1C(=O)N/C(=C/c2ccccc2OC)C1=O,-5.2%,3.2%,2.7%,-2.1%
CN(C1CCCCC1)S(=O)(=O)c1ccc(NC(=O)c2ccc(Br)o2)cc1,-67.9%[57.5 µM],7.08µM*,0.7%,-5.7%
Cc1ccc(C)c(N/C(N)=N/c2nc(C)cc(C)n2)c1,-64.2%,8.91µM*,-30.1%,u
Cc1ccccc1NS(=O)(=O)c1cc(C(=O)NCCC2=CCCCC2)ccc1C,-24.8%[57.5 µM],11.2µM*,3.9%,u
Cc1cnc(C(=O)OCC(=O)Nc2ccccc2-c2ccccc2)cn1,-27.1%,12.8%,-2.2%,6.6%
COCCOc1nc2c(c(=O)n(C)c(=O)n2C)n1Cc1cccc(OC)c1,-9.6%,1.6%,18.4%,3.2%
Cc1ccc(C(=O)NCC2(c3ccccc3)CCCC2)cc1,i,2.51µM*,17.8%,77.1%
Cc1ccc(CC(C)(O)CC(C)(O)Cc2ccc(C)cc2)cc1 (configuration not stated),-17.5%,10µM*,6.2%,1.0%
CC1CCN(CCCCOc2ccccc2[N+](=O)[O-])CC1,23.9%,-0.6%,0.1%,8.91µM*
CC(NC(=S)Nc1ccccc1Cl)C(c1ccccc1)N1CCOCC1 (configuration not stated),-12.8%,u,1.8%,10µM*
CCC(CCCO)CCC[C@H](C)CCC1OCCO1 (some centres not stated),-1.7%,8.91µM*,-2.6%,17.1%
O=[N+]([O-])c1cccnc1N1CCC(c2cc(-c3ccc(Cl)cc3Cl)n[nH]2)CC1,i,5.01µM*,-0.7%,-22.4%
CCOC(=O)CC1(NC(=O)c2cc(COc3ccc(F)c(F)c3)on2)CCCCC1,-34.8%,10µM*,16.5%,6.0%
CC(NC(=O)/C=C/c1cnc2ccccc2n1)C12CC3CC(CC(C3)C1)C2 (configuration not stated),-36.2%,u,-1.6%,-18.1%
Cc1ccc(OCc2cc(=O)n3cc(C)sc3n2)c(NC(=O)c2ccco2)c1,-21.5%,11.3%,x,-7.4%
CCOc1ccc2oc(C(=O)NC3CCN(Cc4ccccc4)CC3)c(C)c2c1,-34.0%,u,8.7%,0.6%
Cc1ccc(CNC(=O)c2c3c(nc4ccccc24)C(=O)N(C2CCCCC2)C3)cc1,-19.8%,11.2µM*,x,-5.3%
CC(C)(C)c1cc(C(=S)N2CCCC2)cc(C(C)(C)C)c1O,i,8.91µM*,5.8%,4.4%
CCC(=O)N1c2ccccc2CC1C(=O)NCc1ccc(OC(C)C)cc1 (configuration not stated),-34.4%,-4.4%,x,6.1%
O=C(C[C@H]1CC[C@H](NC(=O)Nc2ccccc2F)[C@@H](CO)O1)NCc1ccc(-c2ccccc2)cc1,-15.0%,6.4%,x,0.7%
Cc1ccccc1NC(=O)c1ccc2ccccc2c1,-32.9%,u,-0.5%,4.3%
SMILES,PTHR1 ag,GLP-1R inv ag,GLP1R ag,HEK293 tox
Cc1ccc(CNC(=O)CO/N=C/c2ccc(C(C)(C)C)cc2)cc1,-61.5%,u,-3.3%,-20.9%
Cc1ccc(NC(=O)C(NC2CCCc3ccccc32)c2ccccc2)cc1Cl (configuration not stated),-10.7%,u,0.4%,11.2%
O=C(CC1C(=O)NCCN1Cc1c(F)cccc1Cl)NCCCn1cccn1 (configuration not stated),-2.6%,12.2%,5.8%,1.1%
CCN(CC)c1ccc(S(=O)(=O)Nc2cc(Cl)ccc2Cl)cc1NC(=S)NC(=O)C1CCCC1,i,5.01µM*,-16.4%,-9.8%
COc1ccc(C(=O)NC(C)C2CC3CCC2C3)c(OC)c1 (configuration not stated),i,10µM*,-1.5%,3.2%
CN1CCN(NC(=O)c2cn(-c3ccccc3)nc2-c2cccc(Br)c2)CC1,i,3.16µM*,-1.2%,u
CCc1ccccc1Nc1nc(-c2cccnc2)cs1,-39.6%,11.2µM*,-6.0%,-13.2%
COc1ccc(/C=C(\NC(=O)c2ccc(C)cc2)C(=O)NCCCn2ccnc2)cc1,i,8.5%,15.8%,1.6%
Cc1ccc(S(=O)(=O)NCC(c2ccco2)N2CCc3ccccc32)cc1 (configuration not stated),-27.5%,u,13.2%,1.8%
CC1CN(C(=O)CCC(=O)NCc2ccccc2)c2cc(Cl)ccc2O1 (configuration not stated),-0.3%,10µM*,-5.8%,-4.4%
O=C(Nc1ccc(OCC(F)(F)C(F)F)c(C(F)(F)F)c1)c1ccc(Cl)cc1,-12.7%[57.5 µM],3.55µM*,-9.4%,-20.9%
C[C@H](/C=C/[C@H](C)C(C)(C)O)[C@H]1CC[C@H]2/C(=C/C=C3C[C@@H](O)C[C@H](O)C3)CCC[C@]12C,x,x,0.1%,x
Cc1ccccc1Cn1nc(C)c(NC(=O)/C=C/c2cnn(C)c2)c1C,i,49.7%,u,47.0%
CCCCCCn1c(O)c(/C=C2\C=NN=C2c2ccccc2)sc1=S,-24.6%,u,1.4%,11.2µM*
CSc1cccc(NC(=S)N(CCC(C)C)C2CCN(C(C)=O)CC2)c1,i,u,9.2%,-0.8%
Cc1ccc(Cl)cc1-n1c(=O)cc(N2CCN(c3ccc(F)cc3)CC2)[nH]c1=O,-21.6%,-21.0%,x,1.8%
CN(CC(=O)NCc1ccc(F)cc1)S(=O)(=O)c1ccc(Br)s1,-5.8%,u,10.4%,1.2%
Cc1cc(-c2nnc(SCC(=O)Nc3ccccc3C(F)(F)F)o2)c(C)n1-c1ccccc1,-4.1%,0.891µM*,-21.7%,-5.2%
COc1ccc(Cc2nnc(Cl)c3ccccc23)cc1OC,-12.1%,57.3%,6.1%,-33.9%
Cc1nn(C(=O)c2cccc(Cl)c2)c(C)c1S(=O)(=O)N1CCOCC1,-75.1%,15.5%,0.9%,1.5%
CC(C)(C)c1ccc(/C=N/OCC(=O)NCc2ccccc2)cc1,-9.3%,8.91µM*,15.3%,19.9%
COc1ccc(-c2nc3ccccc3n2Cc2ccc(C(C)C)cc2)cc1,-20.8%,10µM*,0.6%,2.3%
O=C(O)c1cccc2cccc(-c3c4ccc(=O)c(O)c-4oc4c(O)c(O)ccc34)c12,-33.9%,-11.9%,-16.5%,8.1%
S=C1NCCOCCOCCOCCNC(=S)N2CCOCCOCCN1CCOCCOCC2,-8.1%,0.1%,7.4%,6.3%
CC(=O)NCCC(=O)N1CCc2c([nH]c3ccccc23)C1c1cccc(C)c1 (configuration not stated),-7.2%,u,0.2%,-2.5%
O=c1[nH]c(C2CCN(S(=O)(=O)c3ccc4c(c3)OCCO4)CC2)nc2c1nnn2Cc1cccc(F)c1,-15.6%,26.0%,24.0%,-9.1%
Cc1ccc(C(=O)NCC(c2ccco2)N2CCc3ccccc32)cc1 (configuration not stated),-7.1%,10µM*,-1.8%,7.8%
CCc1ccccc1NC(c1nnc(-c2cccc(F)c2)o1)c1ccc(F)cc1Cl (configuration not stated),i,11.2µM*,x,-1.0%

# Screening results: PubChem, National Center for Advancing Translational Sciences (NCATS)
